Measured values published in the supplement of paper PMC6555819.

How the values were obtained:
Test in all cases: PBM binding z-score (relative to random genomic background probes); higher = stronger binding; sequences stand for … in GC…GCGATTGACAGCGTAGAATGAAGG
[1] = test system: FXR:RXRa (NR concentration 270 nM, RXRa partner concentration 90 nM)
In short: (§1)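 For binding z-scores, the reference was random background probes on custom Agilent 4×180K protein-binding microarrays. These arrays were incubated 1 h with ligand-free nuclear receptor dimers in PBS pH 7.4, 2% milk, 0.02% Triton X-100, 1 mM DTT, 0.2 mg/mL BSA and 0.4 mg/ml salmon testes DNA. Fluorescence was scanned after antibody detection of each partner (one per run) and regression-normalized.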

[2] = test system: LXRa:RXRa (NR concentration 270 nM, RXRa partner concentration 90 nM)
In short: as §1

[3] = test system: LXRa homodimer (NR concentration 270 nM)
In short: as §1

[4] = test system: LXRb:RXRa (NR concentration 270 nM, RXRa partner concentration 90 nM)
In short: as §1

[5] = test system: LXRb homodimer (NR concentration 270 nM)
In short: as §1

[6] = test system: PPARa:RXRa (NR concentration 270 nM, RXRa partner concentration 90 nM)
In short: as §1

[7] = test system: PPARg:RXRa (NR concentration 180 nM, RXRa partner concentration 90 nM)
In short: as §1

[8] = test system: PPARg:RXRa 270nM:90nM, anti-RXR (NR concentration 270 nM, RXRa partner concentration 90 nM)
In short: as §1

[9] = test system: PPARg:RXRa 30nM:10nM, anti-RXR (NR concentration 30 nM, RXRa partner concentration 10 nM)
In short: as §1

[10] = test system: PPARg:RXRa 90nM:30nM, anti-RXR (NR concentration 90 nM, RXRa partner concentration 30 nM)
In short: as §1

[11] = test system: PPARg:RXRa DBDmut IVT, anti-RXR (DBD mutation: RXRa K156A/R161A, NR concentration 270 nM, RXRa partner concentration 90 nM)
In short: as §1

[12] = test system: PPARg:RXRa IVT, anti-PPARg (NR concentration 270 nM, RXRa partner concentration 90 nM)
In short: as §1

[13] = test system: PPARg DBDmut:RXRa IVT, anti-PPARg (DBD mutation: PPARg1 K132A/R137A, NR concentration 270 nM, RXRa partner concentration 90 nM)
In short: as §1

[14] = test system: PPARg DBDmut IVT, anti-PPARg (DBD mutation: PPARg1 K132A/R137A, NR concentration 270 nM)
In short: as §1

[15] = test system: PPARg homodimer (NR concentration 180 nM)
In short: as §1

[16] = test system: PXR:RXRa (NR concentration 270 nM, RXRa partner concentration 90 nM)
In short: as §1

[17] = test system: PXR homodimer (NR concentration 270 nM)
In short: as §1

[18] = test system: RARa:RXR (NR concentration 270 nM, RXRa partner concentration 90 nM)
In short: as §1

[19] = test system: RARa homodimer (NR concentration 270 nM)
In short: as §1

[20] = test system: RARb:RXRa (NR concentration 270 nM, RXRa partner concentration 90 nM)
In short: as §1

Sequence	PBM binding z-score [1]	PBM binding z-score [2]	PBM binding z-score [3]	PBM binding z-score [4]	PBM binding z-score [5]	PBM binding z-score [6]	PBM binding z-score [7]	PBM binding z-score [8]	PBM binding z-score [9]	PBM binding z-score [10]	PBM binding z-score [11]	PBM binding z-score [12]	PBM binding z-score [13]	PBM binding z-score [14]	PBM binding z-score [15]	PBM binding z-score [16]	PBM binding z-score [17]	PBM binding z-score [18]	PBM binding z-score [19]	PBM binding z-score [20]
CAGCCTAGGTCAGGGCCAGTAGAGGAGGAACGTT	1.51	0.675	-0.538	0.358	-1.25	1.97	0.595	0.833	-0.754	0.0745	1.54	1.51	-1.47	-0.919	1.22	-0.278	-0.736	0.769	-0.574	3.42
TAGCCTAGGTCATGGGCAAGTATACCACGCGAAC	4.43	3.35	0.241	2.46	-0.306	4.37	3.93	3.3	0.879	2.22	1.64	3.48	-0.144	0.186	1.13	1.51	-0.303	2.48	-0.000605	4.09
CTCGAGAGGTCGGTTGAGGTGAGTATACGGATAA	2.48	1.8	-0.0602	2.2	-0.474	2.93	0.425	0.591	-0.178	0.092	0.581	0.606	-0.792	-0.363	0.728	3.5	0.389	2.64	-0.682	2.05
ACTAGCGGGCCAAGGGTCACTCAAGATTAGTCCG	1.99	2.61	0.192	2.86	-0.58	4.26	7.39	7.39	6.2	8.29	0.353	3.65	-0.682	-0.893	0.892	3.21	-0.327	4.1	0.108	3.38
CCGACTGGGGCATCAGGTTACCATAAGCCAGCCC	-0.188	0.277	-0.351	-0.136	-1.31	0.743	1.33	1.59	-0.0759	1.03	3.34	3.84	-0.621	-1.56	0.326	-0.505	-0.821	-0.109	-0.776	1.01
TCGAGTAGGTTACCAATGGGGCTTTCAGCTTTCT	-0.0439	0.131	-1.06	0.62	-0.632	0.836	-0.121	0.803	1.11	0.796	3.39	2.45	-0.964	0.0286	-0.411	-0.0679	-0.767	-0.0921	-1.47	0.762
